Assay results taken from PubChem BioAssay (EPA / NIEHS).
“And” between values parts separate entries of the source, which are not always exact repeats. Identical values can stand only once. Inconclusive results are not listed. Some structures have more than one record in an assay (separate samples or runs), and their calls can disagree. The source made the active and inactive calls. Rule for the calls, unless noted: active = hit-call score of the fitted dose curve at least 0.9, where 1 is the maximum; inactive = score below 0.9.

Columns and labels:
[1] = molecular target: human RAR-related Orphan Receptor beta (RORb), RORB (gene 6096) (UniProt Q92753); assay: ATG_RORb_TRANS: Attagene TRANS-FACTORIAL HepG2 Assay for human RAR-related Orphan Receptor beta (RORb) (AID 2283010; active = hit-call score of the fitted dose curve at least 0.9, where 1 is the maximum)
Method in brief: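 HepG2 cells were transiently transfected with multiplexed GAL4-UAS reporter units expressing chimeric nuclear receptor–GAL4 proteins, then dosed for 24 h. Reporter mRNA was quantified by RT-PCR with fluorescent labelling and capillary electrophoresis; gain of signal was fitted relative to DMSO.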

[2] = molecular target: Retinoic acid receptor RXR-alpha (Homo sapiens) (UniProt P19793); assay: ATG_RXRa_TRANS: Attagene TRANS-FACTORIAL HepG2 Assay for human Retinoid X Receptor alpha (RXRa) (AID 2283012; active = hit-call score of the fitted dose curve at least 0.9, where 1 is the maximum)
Method in brief: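 HepG2 cells transiently transfected with multiplexed GAL4-UAS reporter units and chimeric NR-GAL4 fusions, dosed 24 h. Reporter mRNA measured by RT-PCR, FAM labelling, HpaI digestion and capillary electrophoresis; gain-of-signal fitted relative to DMSO baseline.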

[3] = molecular target: human Retinoid X Receptor beta (RXRb), RXRB (gene 6257) (UniProt P28702); assay: ATG_RXRb_TRANS: Attagene TRANS-FACTORIAL HepG2 Assay for human Retinoid X Receptor beta (RXRb) (AID 2283013; active = hit-call score of the fitted dose curve at least 0.9, where 1 is the maximum)
Method in brief: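 HepG2 cells transiently transfected with multiplexed reporter units driven by GAL4-UAS and exogenous chimeric NR-Gal4 proteins; treated 24 h. Reporter mRNA measured by RT-PCR, 6-FAM labelling and capillary electrophoresis; gain-of-signal fitted versus DMSO baseline.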

[4] = molecular target: human Thyroid Receptor alpha (THRa1), THRA (gene 7067) (UniProt P10827); assay: ATG_THRa1_TRANS: Attagene TRANS-FACTORIAL HepG2 Assay for human Thyroid Receptor alpha (THRa1) (AID 2283014; active = hit-call score of the fitted dose curve at least 0.9, where 1 is the maximum)
Method in brief: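 Transcripts from GAL4-UAS-driven reporters, measured after 24 h compound exposure by RT-PCR plus capillary electrophoresis of 6-FAM-labeled fragments, were fitted for gain of signal relative to DMSO. Cells: transiently transfected HepG2 expressing NR-Gal4 chimeras.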

[5] = read-out: E-selectin (Homo sapiens) (UniProt P16581); assay: BSK_3C_Eselectin: BioMAP Diversity Plus: 3C Assay for Eselectin Biomarker Activity (AID 2283015); settings: primary human endothelial cells (HUVEC); actives raise or lower the signal;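 for outcome: cell surface E-selectin protein quantified by ELISA 24 h after dosing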
Method in brief: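 E-selectin ELISA readout, fitted bidirectionally relative to DMSO, taken 24 h post-dosing in HUVEC cultures of the 3C system. Overt cytotoxicity tracked with sulforhodamine B staining of parallel wells.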

[6] = read-out: Interleukin-1 alpha (IL1a), IL1A (gene 3552); assay: BSK_BE3C_IL1a: BioMAP Diversity Plus: BE3C Assay for Interleukin-1 alpha (IL1a) Biomarker Activity (AID 2283016); settings: primary human bronchial epithelial cells; actives raise or lower the signal
Method in brief: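 Human primary bronchial epithelial cells (BE3C system) were dosed with compound and IL-1a measured by ELISA 24 h later. Activity was fitted bidirectionally against DMSO baseline; cytotoxicity was tracked in parallel cultures by SRB total-protein staining.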

[7] = read-out: Monocyte Chemoattractant Protein-1 (MCP1), CCL2 (gene 6347); assay: BSK_3C_MCP1: BioMAP Diversity Plus: 3C Assay for Monocyte Chemoattractant Protein-1 (MCP1) Biomarker Activity (AID 2283017); settings: primary human endothelial cells (HUVEC); actives raise or lower the signal
Method in brief: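 MCP-1 was measured by ELISA 24 h after dosing in primary HUVEC 3C cultures and fitted in both directions relative to DMSO; cytotoxicity was checked by SRB total-protein staining in parallel wells.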

[8] = read-out: Monocyte Chemoattractant Protein-1 (MCP1), CCL2 (gene 6347); assay: BSK_4H_MCP1: BioMAP Diversity Plus: 4H Assay for Monocyte Chemoattractant Protein-1 (MCP1) Biomarker Activity (AID 2283018); settings: primary human endothelial cells (HUVEC); actives raise or lower the signal
Method in brief: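 Human umbilical vein endothelial cells (4H system) dosed with chemical; MCP-1 measured by ELISA 24 h after dosing. Bidirectional curve fitting against DMSO negative control as baseline; parallel SRB total-protein staining tracks overt cytotoxicity.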

[9] = read-out: Human Leukocyte Antigen - DR isotype (HLADR), HLA-DRA (gene 3122); assay: BSK_3C_HLADR: BioMAP Diversity Plus: 3C Assay for Human Leukocyte Antigen - DR isotype (HLADR) Biomarker Activity (AID 2283019); settings: primary human endothelial cells (HUVEC); actives raise or lower the signal;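 for outcome: ELISA of cell-surface HLA-DR on HUVEC 24 h after dosing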
Method in brief: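 Bidirectional fitting against DMSO was applied to the HLA-DR ELISA signal from human umbilical vein endothelial cells, 24 h post-dose. Cytotoxicity came from parallel SRB total-protein staining; 3C proliferation was counted by SRB at 48 h.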

[10] = molecular target: human RAR-related Orphan Receptor gamma (RORg), RORC (gene 6097) (UniProt P51449); assay: ATG_RORg_TRANS: Attagene TRANS-FACTORIAL HepG2 Assay for human RAR-related Orphan Receptor gamma (RORg) (AID 2283011; active = hit-call score of the fitted dose curve at least 0.9, where 1 is the maximum)
Method in brief: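 Reporter transcripts from a transfected RORg-GAL4 chimera in HepG2 cells were quantified 24 h after dosing by RT-PCR, 6-FAM labelling, HpaI digestion and capillary electrophoresis; increases over DMSO baseline were fitted.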

human Thyroid Receptor alpha (THRa1), THRA (gene 7067), sequence (P10827 whole entry, looked up, the tested form may be a part): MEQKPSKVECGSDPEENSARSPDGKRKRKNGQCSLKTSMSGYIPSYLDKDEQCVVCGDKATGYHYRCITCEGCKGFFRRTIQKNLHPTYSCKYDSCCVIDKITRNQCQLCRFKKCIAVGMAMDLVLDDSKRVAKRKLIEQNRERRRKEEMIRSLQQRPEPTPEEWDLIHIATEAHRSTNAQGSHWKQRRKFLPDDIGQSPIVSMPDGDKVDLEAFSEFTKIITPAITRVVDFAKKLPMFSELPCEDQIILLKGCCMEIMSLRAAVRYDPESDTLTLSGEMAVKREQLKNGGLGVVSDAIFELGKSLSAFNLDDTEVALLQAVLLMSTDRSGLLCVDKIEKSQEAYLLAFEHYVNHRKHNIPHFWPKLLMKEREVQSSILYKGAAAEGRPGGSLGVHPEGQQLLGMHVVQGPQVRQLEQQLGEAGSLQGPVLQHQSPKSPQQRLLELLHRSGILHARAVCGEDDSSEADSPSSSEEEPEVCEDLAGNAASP
human Retinoid X Receptor beta (RXRb), RXRB (gene 6257), sequence (P28702 whole entry, looked up, the tested form may be a part): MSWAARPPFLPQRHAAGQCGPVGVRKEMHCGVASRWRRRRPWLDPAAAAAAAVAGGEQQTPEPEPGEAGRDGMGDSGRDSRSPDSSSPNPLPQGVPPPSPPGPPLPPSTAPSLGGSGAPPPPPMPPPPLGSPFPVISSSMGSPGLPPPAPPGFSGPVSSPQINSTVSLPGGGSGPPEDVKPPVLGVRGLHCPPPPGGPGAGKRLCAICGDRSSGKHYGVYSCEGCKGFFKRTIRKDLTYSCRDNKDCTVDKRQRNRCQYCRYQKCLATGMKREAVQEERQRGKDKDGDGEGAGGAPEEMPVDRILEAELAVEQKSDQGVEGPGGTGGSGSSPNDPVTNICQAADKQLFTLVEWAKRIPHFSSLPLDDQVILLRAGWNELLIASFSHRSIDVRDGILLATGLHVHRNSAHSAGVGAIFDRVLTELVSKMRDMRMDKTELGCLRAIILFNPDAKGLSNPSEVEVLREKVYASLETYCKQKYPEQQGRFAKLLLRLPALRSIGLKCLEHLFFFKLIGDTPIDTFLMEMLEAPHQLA
human RAR-related Orphan Receptor beta (RORb), RORB (gene 6096), sequence (Q92753 whole entry, looked up, the tested form may be a part): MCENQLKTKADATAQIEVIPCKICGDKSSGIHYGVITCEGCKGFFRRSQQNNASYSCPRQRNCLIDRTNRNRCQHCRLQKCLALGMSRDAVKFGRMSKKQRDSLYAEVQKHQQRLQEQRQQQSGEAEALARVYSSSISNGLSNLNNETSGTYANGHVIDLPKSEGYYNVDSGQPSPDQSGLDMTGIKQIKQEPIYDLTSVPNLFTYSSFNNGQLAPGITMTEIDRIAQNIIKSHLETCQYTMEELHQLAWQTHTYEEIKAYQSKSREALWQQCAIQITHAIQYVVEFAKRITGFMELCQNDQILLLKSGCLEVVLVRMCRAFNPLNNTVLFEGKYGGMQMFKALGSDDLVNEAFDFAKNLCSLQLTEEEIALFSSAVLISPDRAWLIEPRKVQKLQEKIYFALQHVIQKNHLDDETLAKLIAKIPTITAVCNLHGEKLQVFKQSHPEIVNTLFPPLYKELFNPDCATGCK
human RAR-related Orphan Receptor gamma (RORg), RORC (gene 6097), sequence (P51449 whole entry, looked up, the tested form may be a part): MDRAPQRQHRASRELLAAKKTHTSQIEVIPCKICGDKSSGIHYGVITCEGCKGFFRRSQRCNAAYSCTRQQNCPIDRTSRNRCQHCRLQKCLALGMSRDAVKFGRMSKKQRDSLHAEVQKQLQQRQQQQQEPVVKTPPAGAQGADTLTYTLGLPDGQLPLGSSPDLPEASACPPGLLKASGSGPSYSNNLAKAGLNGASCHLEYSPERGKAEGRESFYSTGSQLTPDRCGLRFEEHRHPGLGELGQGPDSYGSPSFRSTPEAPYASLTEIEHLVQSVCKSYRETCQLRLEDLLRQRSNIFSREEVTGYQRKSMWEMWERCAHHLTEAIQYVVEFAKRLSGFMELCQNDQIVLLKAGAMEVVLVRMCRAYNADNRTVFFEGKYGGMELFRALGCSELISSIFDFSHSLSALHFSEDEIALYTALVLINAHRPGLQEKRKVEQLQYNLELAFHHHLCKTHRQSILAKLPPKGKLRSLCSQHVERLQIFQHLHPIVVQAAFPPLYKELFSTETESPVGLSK
Retinoic acid receptor RXR-alpha (Homo sapiens), sequence (P19793 whole entry, looked up, the tested form may be a part): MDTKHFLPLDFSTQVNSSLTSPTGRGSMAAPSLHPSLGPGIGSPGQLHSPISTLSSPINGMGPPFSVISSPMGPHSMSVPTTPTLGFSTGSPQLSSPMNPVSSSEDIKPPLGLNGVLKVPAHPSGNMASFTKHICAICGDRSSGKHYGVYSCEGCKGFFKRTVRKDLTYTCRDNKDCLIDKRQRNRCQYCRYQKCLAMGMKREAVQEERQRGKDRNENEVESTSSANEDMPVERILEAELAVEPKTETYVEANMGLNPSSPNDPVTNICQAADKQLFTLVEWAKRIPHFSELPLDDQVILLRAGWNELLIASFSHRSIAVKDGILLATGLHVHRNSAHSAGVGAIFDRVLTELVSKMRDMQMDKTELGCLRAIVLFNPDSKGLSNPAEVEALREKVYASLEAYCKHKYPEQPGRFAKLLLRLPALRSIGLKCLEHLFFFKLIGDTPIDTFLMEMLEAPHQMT
E-selectin (Homo sapiens), sequence (P16581 whole entry, looked up): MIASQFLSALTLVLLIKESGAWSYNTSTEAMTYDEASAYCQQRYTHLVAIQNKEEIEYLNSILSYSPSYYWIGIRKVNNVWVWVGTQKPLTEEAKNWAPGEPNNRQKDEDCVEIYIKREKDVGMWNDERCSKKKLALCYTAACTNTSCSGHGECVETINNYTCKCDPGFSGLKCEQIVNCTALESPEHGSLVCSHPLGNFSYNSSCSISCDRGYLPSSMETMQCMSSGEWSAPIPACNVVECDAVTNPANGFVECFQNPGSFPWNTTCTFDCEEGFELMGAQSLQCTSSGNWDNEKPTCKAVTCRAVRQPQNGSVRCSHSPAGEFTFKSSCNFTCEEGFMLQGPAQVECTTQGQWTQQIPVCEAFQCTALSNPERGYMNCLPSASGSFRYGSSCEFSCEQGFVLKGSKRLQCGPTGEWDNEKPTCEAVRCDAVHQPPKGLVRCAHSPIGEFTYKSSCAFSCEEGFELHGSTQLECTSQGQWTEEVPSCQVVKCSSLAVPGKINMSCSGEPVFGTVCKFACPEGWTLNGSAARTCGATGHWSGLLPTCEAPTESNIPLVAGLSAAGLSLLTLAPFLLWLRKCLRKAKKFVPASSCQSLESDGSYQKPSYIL

Compound	outcome [1]	outcome [2]	outcome [3]	outcome [4]	AC50 [5]	outcome [6]	outcome [7]	outcome [8]	AC50 [9]	outcome [10]	outcome [5]	outcome [9]	AC50 [6]	AC50 [7]	AC50 [8]	AC50 [3]	AC50 [2]
CNC(=O)Oc1cccc(N=CN(C)C)c1	inactive	inactive	inactive	inactive	20 µM (active)	inactive	inactive	inactive	18.2 µM (active)								
CNC(=O)CSP(=S)(OC)OC	inactive					inactive	inactive	inactive		inactive	inactive	inactive					
N#Cc1c(Cl)c(Cl)c(Cl)c(C#N)c1Cl	inactive	inactive	inactive	inactive	1.46 µM (active)				0.166 µM (active)	inactive			2.48 µM (active)	1.98 µM (active)	1.48 µM (active)		
O=[N+]([O-])c1c(Cl)c(Cl)c(Cl)c(Cl)c1Cl	inactive	inactive	inactive	inactive		inactive	inactive	inactive	36.9 µM (active)	inactive	inactive						
CCC(C)(NC(=O)c1cc(Cl)c(C)c(Cl)c1)C(=O)CCl (centres undefined)	inactive	inactive	inactive	inactive	8.28 µM (active)				3.57 µM (active)	inactive			33.8 µM (active)	21.1 µM (active)	13.8 µM (active)		
CC1(C)C(C=C(Cl)Cl)C1C(=O)OC(C#N)c1ccc(F)c(Oc2ccccc2)c1 (centres undefined)		inactive	inactive	inactive		inactive	inactive			inactive	inactive	inactive			7.95 µM (active)		
CCC(C)Nc1c([N+](=O)[O-])cc(C(C)(C)C)cc1[N+](=O)[O-] (centres undefined)	inactive		inactive		25.8 µM (active)	inactive			20 µM (active)					31.3 µM (active)	20 µM (active)		
COP(=S)(OC)Oc1ccc(SC)c(C)c1	inactive	inactive	inactive				inactive	inactive			inactive	inactive	5.15 µM (active)				
CCC(C)(C)C(=O)OC1=C(c2ccc(Cl)cc2Cl)C(=O)OC12CCCCC2	inactive	inactive		inactive	19.9 µM (active)				11 µM (active)	inactive			31 µM (active)	29.4 µM (active)	15.1 µM (active)		
ClC1C(Cl)C(Cl)C(Cl)C(Cl)C1Cl (centres undefined)	inactive	inactive	inactive	inactive	20 µM (active) and 25.7 µM (active) and 5.22 µM (active)	inactive	inactive	inactive	28.2 µM (active) and 25.3 µM (active)		inactive	inactive				31.1 µM (active) and 26.2 µM (active)	
OCCOc1ccccc1	inactive	inactive	inactive	inactive		inactive	inactive	inactive		inactive	inactive	inactive					
CC(C)OC(=O)Nc1cccc(Cl)c1	inactive	inactive	inactive	inactive		inactive	inactive	inactive		inactive	inactive	inactive					
COC(=O)c1ccccc1CS(=O)(=O)NC(=O)Nc1nc(OC)cc(OC)n1	inactive	inactive	inactive	inactive		inactive	inactive	inactive			inactive	inactive					
CCS(=O)(=O)c1cccnc1S(=O)(=O)NC(=O)Nc1nc(OC)cc(OC)n1	inactive	inactive	inactive	inactive		inactive	inactive	inactive		inactive	inactive	inactive					
CN1CSC(=S)N(C)C1	inactive	inactive		inactive	18.1 µM (active)	inactive		inactive	19 µM (active)	inactive				31.2 µM (active)			
Oc1ccc(Cl)cc1Cc1ccccc1	inactive	inactive	inactive	inactive	34.7 µM (active) [middle of 6 runs]			inactive	31.3 µM (active) [middle of 7 runs]				33.8 µM (active) [middle of 7 runs]	34.8 µM (active) [middle of 7 runs]	14.5 µM (active) [middle of 5 runs]		13.6 µM (active) [middle of 5 runs]
O=C1c2ccccc2C(=O)N1SC(Cl)(Cl)Cl	inactive	inactive	inactive				inactive	inactive			inactive	inactive	32 µM (active)				
CC(C)(C)C(O)C(Oc1ccc(Cl)cc1)n1cncn1 (centres undefined)	inactive	inactive	inactive	inactive	3.36 µM (active)	inactive	inactive	inactive	5.49 µM (active)	inactive	inactive	inactive					
O=C(O)COc1ccc(Cl)cc1Cl	inactive		inactive			inactive	inactive	inactive			inactive	inactive					
O=C(O)C(F)(F)C(F)(F)C(F)(F)C(F)(F)C(F)(F)C(F)(F)C(F)(F)F	inactive	inactive	inactive			inactive	inactive	inactive		inactive	inactive	inactive				57 µM (active) and 37.4 µM (active) and 56.2 µM (active)	
CNC(=O)/C=C(\C)OP(=O)(OC)OC	inactive	inactive	inactive			inactive	inactive	inactive			inactive	inactive					
